# Measured values reported in the supplement of paper PMC10849652.
# Targets with a hit are over-represented here; the source holds about 8,800 in all. About 0.5% of all pairs of compound and target were hits. A number with no mark means an inactive call.
# Experiments:
# Experiment in all cases: log2 fold change, soluble protein after heating vs DMSO (PISA); higher = thermal stabilisation; K562 lysate, 10 uM; active = over 0.2 and 3.5 SD of the protein, either way, in both replicates (recomputed)
# [1] = compound: CS(=O)(=O)CCNCc1ccc(-c2ccc3ncnc(Nc4ccc(OCc5cccc(F)c5)c(Cl)c4)c3c2)o1 [lapatinib]
# Procedure, shortened: (§1)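 Dounce homogenisation of K562 pellets in PBS pH 7.4 with 1 mM MgCl2 produced a crude extract, used at 1 mg/mL protein. Exposure to 10 μM compound lasted 30 min, and aliquots were then heated for 3 min across 48°C-58°C, pooled and brought to 0.5% NP-40 at 4°C. The supernatant after 21,000xg for 90 min was quantified by TMTpro 16plex LC-MS/MS with channel sums equalised. Duplicate values are given as log-two fold change in thermal stability relative to solvent controls.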
# [2] = compound: CS(=O)(=O)N1CCN(Cc2cc3nc(-c4cccc5[nH]ncc45)nc(N4CCOCC4)c3s2)CC1 [pictilisib]
# Procedure, shortened: as §1
# [3] = compound: C[C@@H](Oc1cc(-c2cnn(C3CCNCC3)c2)cnc1N)c1c(Cl)ccc(F)c1Cl [crizotinib]
# Procedure, shortened: as §1
# [4] = compound: C[C@H](C1=CC=C(C=C1)C(=O)NC2=C3C=CNC3=NC=C2)N
# Procedure, shortened: as §1
# [5] = compound: C[C@H](Nc1ncnc2nc[nH]c12)c1cc2cccc(Cl)c2c(=O)n1-c1ccccc1 [duvelisib]
# Procedure, shortened: as §1
# [6] = compound: Cc1cc(Nc2cc(CN3CCOCC3)c3nc(C)c(Cc4ccc(Cl)cc4F)n3n2)n[nH]1 [gandotinib]
# Procedure, shortened: as §1
# [7] = compound: Cc1cc(Nc2cc(N3CCN(C)CC3)nc(Sc3ccc(NC(=O)C4CC4)cc3)n2)n[nH]1 [tozasertib]
# Procedure, shortened: as §1
# [8] = compound: Cc1ccc(-n2nc(C(C)(C)C)cc2NC(=O)Nc2ccc(OCCN3CCOCC3)c3ccccc23)cc1 [doramapimod]
# Procedure, shortened: as §1
# [9] = compound: Cc1ccc(NC(=O)c2ccc(CN3CC[C@H](N(C)C)C3)c(C(F)(F)F)c2)cc1Nc1nccc(-c2cncnc2)n1 [bafetinib]
# Procedure, shortened: as §1
# [10] = compound: Cc1cccc(CC(=O)N2CCc3c2ccc(-c2cn(C)c4ncnc(N)c24)c3F)n1
# Procedure, shortened: as §1
# [11] = compound: Cc1cn(-c2cc(NC(=O)c3ccc(C)c(Nc4nccc(-c5cccnc5)n4)c3)cc(C(F)(F)F)c2)cn1 [nilotinib]
# Procedure, shortened: as §1
# [12] = compound: Cc1nc(Nc2n[nH]c3c2CN(C(=O)N[C@H](CN(C)C)c2ccccc2)C3(C)C)c2sccc2n1
# Procedure, shortened: as §1
# [13] = compound: Cc1nc(Nc2ncc(C(=O)Nc3c(C)cccc3Cl)s2)cc(N2CCN(CCO)CC2)n1 [dasatinib]
# Procedure, shortened: as §1
# [14] = compound: Cc1ncc(-c2ccnc(Nc3ccc(S(C)(=O)=O)cc3)n2)n1C(C)C
# Procedure, shortened: as §1
# [15] = compound: Cn1cc(-c2ccc3c(c2)CCN3C(=O)Cc2cccc(C(F)(F)F)c2)c2c(N)ncnc21
# Procedure, shortened: as §1
# [16] = compound: Cn1cc(CNCC2CCN(c3ncc(C(=O)NO)cn3)CC2)c2ccccc21 [quisinostat]
# Procedure, shortened: as §1
# [17] = compound: Cn1cncc1[C@@](N)(c1ccc(Cl)cc1)c1ccc2c(c1)c(-c1cccc(Cl)c1)cc(=O)n2C [tipifarnib]
# Procedure, shortened: as §1
# [18] = compound: NC(=O)Nc1cc(-c2cccc(F)c2)sc1C(=O)N[C@H]1CCCNC1
# Procedure, shortened: as §1
# [19] = compound: NC(=O)c1cnc(N[C@@H]2CCCC[C@@H]2N)nc1Nc1cccc(-n2nccn2)c1
# Procedure, shortened: as §1
# [20] = compound: NC1(c2ccc(-c3nc4ccn5c(=O)[nH]nc5c4cc3-c3ccccc3)cc2)CCC1
# Procedure, shortened: as §1
# Chain of UniProt Q9BR61 (Q9BR61 whole entry, looked up): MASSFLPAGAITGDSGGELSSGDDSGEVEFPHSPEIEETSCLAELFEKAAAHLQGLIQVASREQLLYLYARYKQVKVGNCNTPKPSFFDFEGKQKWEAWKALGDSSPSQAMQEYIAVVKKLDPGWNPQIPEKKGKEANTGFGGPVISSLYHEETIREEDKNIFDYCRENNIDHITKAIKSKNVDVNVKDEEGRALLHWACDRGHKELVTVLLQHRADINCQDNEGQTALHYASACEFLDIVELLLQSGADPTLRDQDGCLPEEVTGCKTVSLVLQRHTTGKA
# Chain of UniProt P05091 (P05091 whole entry, looked up): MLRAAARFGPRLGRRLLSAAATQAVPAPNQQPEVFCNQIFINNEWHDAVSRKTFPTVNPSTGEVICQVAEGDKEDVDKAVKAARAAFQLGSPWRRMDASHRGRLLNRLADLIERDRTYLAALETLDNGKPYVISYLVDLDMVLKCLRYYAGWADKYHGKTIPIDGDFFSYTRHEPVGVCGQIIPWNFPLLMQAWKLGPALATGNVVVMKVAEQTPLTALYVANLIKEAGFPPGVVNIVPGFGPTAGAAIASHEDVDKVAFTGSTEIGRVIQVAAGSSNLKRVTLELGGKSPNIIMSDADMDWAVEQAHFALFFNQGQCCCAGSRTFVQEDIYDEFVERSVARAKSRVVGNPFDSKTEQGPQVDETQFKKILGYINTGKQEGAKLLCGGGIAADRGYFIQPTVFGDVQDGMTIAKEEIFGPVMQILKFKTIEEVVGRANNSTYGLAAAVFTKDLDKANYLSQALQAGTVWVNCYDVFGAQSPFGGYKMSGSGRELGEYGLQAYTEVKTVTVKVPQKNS
# Chain of UniProt Q9UKV3 (Q9UKV3 whole entry, looked up): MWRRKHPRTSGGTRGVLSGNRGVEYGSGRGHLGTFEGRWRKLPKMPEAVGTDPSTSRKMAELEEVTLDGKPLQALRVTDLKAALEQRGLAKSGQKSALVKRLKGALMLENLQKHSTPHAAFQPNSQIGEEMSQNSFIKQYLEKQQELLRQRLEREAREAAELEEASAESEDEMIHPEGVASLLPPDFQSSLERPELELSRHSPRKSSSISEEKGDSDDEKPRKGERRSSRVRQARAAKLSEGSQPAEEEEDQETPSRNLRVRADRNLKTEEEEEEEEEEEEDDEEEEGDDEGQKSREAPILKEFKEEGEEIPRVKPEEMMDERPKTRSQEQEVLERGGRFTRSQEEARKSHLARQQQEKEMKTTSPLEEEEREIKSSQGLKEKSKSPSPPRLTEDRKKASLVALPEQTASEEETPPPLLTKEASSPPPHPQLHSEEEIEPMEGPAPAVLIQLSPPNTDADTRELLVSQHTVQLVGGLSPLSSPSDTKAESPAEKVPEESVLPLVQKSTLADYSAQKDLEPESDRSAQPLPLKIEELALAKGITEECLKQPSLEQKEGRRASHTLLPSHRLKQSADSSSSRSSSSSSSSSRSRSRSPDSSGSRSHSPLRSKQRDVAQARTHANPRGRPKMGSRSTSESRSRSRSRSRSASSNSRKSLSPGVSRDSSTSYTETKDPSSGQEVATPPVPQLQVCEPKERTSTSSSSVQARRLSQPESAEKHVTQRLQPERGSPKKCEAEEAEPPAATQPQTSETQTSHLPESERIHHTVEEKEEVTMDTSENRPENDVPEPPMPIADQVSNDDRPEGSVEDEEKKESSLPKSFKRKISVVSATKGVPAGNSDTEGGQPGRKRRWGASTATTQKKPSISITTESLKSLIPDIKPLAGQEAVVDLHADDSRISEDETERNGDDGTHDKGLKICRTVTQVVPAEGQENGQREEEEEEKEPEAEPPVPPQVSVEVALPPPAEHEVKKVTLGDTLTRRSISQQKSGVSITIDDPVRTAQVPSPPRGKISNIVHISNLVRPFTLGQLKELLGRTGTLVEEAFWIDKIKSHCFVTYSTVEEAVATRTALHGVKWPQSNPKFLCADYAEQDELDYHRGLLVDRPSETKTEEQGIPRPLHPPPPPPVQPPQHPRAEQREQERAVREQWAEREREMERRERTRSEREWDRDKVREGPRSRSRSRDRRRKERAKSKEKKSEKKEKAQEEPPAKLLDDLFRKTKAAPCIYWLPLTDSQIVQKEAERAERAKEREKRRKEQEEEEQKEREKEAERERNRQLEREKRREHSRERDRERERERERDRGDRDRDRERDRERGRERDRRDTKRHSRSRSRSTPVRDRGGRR
# Chain of UniProt Q9BQI0 (Q9BQI0 whole entry, looked up): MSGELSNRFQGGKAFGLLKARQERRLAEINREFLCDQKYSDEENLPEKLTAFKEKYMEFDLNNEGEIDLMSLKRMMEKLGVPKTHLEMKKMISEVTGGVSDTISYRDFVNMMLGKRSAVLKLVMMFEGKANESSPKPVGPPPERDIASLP
# Chain of UniProt P35573 (P35573 whole entry, looked up): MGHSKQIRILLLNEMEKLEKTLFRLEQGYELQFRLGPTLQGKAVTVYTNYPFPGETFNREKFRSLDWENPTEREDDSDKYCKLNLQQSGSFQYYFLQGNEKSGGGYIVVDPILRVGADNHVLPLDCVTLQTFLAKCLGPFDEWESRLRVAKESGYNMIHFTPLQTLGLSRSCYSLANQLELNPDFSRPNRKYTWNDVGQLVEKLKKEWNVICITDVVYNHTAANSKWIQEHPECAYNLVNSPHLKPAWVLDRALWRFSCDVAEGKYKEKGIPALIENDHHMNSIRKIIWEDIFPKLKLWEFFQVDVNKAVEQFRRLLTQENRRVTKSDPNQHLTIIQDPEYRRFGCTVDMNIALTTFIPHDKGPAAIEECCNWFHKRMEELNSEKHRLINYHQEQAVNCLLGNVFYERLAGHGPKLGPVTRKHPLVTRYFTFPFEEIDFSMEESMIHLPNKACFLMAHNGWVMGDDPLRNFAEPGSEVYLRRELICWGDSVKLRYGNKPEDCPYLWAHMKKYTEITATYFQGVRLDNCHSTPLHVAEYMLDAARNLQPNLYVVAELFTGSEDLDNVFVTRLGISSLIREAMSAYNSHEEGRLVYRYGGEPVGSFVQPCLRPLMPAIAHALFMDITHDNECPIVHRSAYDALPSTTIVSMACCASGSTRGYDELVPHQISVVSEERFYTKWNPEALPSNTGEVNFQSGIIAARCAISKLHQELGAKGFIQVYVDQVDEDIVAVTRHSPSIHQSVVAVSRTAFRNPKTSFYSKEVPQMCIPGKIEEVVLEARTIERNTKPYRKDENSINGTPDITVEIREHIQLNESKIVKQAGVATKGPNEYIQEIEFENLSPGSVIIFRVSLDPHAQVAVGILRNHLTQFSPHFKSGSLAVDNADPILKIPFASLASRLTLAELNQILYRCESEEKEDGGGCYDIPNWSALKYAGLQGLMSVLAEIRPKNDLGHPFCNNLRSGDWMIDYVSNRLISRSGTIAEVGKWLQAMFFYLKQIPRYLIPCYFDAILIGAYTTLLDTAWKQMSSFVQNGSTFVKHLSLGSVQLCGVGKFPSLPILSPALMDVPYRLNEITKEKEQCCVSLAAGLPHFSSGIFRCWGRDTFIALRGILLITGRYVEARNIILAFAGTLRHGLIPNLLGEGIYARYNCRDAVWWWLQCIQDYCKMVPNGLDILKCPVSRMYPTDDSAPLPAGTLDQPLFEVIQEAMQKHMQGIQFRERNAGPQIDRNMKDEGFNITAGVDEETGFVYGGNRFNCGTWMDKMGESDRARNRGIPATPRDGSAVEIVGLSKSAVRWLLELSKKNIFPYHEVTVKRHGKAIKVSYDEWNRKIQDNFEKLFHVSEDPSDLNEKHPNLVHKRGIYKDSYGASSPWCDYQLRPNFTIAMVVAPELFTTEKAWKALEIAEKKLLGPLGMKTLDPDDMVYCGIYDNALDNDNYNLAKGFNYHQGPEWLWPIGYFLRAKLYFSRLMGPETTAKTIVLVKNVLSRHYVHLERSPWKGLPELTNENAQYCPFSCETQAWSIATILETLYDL
# Chain of UniProt Q9BRQ8 (Q9BRQ8 whole entry, looked up): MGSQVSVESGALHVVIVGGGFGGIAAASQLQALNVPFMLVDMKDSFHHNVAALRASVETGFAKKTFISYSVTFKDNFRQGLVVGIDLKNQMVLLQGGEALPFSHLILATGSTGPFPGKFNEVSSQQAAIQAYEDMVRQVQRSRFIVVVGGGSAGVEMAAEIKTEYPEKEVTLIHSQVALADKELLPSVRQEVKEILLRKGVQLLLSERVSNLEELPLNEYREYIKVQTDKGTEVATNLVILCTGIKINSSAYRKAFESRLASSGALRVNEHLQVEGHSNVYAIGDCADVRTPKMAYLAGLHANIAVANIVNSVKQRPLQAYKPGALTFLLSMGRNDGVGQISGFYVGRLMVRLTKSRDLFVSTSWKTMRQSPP
# Chain of UniProt P50995 (P50995 whole entry, looked up): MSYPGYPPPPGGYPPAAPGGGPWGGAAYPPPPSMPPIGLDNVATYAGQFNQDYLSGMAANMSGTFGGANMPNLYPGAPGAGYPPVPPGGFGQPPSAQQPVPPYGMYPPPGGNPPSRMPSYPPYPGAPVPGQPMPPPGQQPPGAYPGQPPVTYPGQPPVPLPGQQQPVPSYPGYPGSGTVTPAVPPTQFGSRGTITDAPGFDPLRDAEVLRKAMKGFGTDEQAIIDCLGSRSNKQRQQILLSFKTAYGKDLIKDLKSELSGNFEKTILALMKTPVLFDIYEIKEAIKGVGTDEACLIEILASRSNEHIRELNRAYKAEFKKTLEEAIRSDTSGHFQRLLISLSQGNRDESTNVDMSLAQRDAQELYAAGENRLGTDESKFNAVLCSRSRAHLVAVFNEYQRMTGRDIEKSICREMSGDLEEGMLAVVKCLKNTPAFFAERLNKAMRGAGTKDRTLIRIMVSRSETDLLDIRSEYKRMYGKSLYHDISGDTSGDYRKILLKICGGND
# Chain of UniProt Q5VST6 (Q5VST6 whole entry, looked up): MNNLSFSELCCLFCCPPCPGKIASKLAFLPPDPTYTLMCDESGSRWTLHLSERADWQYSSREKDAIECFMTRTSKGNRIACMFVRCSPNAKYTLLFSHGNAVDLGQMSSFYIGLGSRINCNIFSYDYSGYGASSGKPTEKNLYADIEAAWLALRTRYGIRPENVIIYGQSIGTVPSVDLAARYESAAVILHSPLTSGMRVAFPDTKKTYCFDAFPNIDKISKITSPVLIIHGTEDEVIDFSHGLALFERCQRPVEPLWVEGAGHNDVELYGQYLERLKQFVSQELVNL
Target,log2 fold change [1],log2 fold change [2],log2 fold change [3],log2 fold change [4],log2 fold change [5],log2 fold change [6],log2 fold change [7],log2 fold change [8],log2 fold change [9],log2 fold change [10],log2 fold change [11],log2 fold change [12],log2 fold change [13],log2 fold change [14],log2 fold change [15],log2 fold change [16],log2 fold change [17],log2 fold change [18],log2 fold change [19],log2 fold change [20]
ABHD17B (UniProt Q5VST6),0.075,-0.076,-0.051,0.01,0.026,-0.012,-0.513 (active),-0.026,0.01,0.183,0.032,0.057,0.007,0.087,0.095,0.003,-0.099,0.009,-0.041,0.009
AIFM2 (UniProt Q9BRQ8),0.132,-0.024,0.06,-0.143,0.004,0.507 (active),-0.014,0.307,0.086,0.089,0.057,-0.006,-0.072,-0.03,0.024,-0.105,0.411 (active),-0.028,-0.054,0
ANP32A (UniProt P39687),0.068,-0.001,0,-0.063,-0.003,0.065,0.014,0.096,0.126,0,-0.003,0.03,0.125,-0.011,-0.039,-0.006,0.002,-0.097,0.012,-0.359 (active)
ABHD16A (UniProt O95870),0.032,0.028,0.018,0.006,-0.078,0.081,-0.072,0.013,0.018,-0.021,-0.015,0.02,0.009,0.027,-0.051,0.143,-0.012,-0.014,-0.003,-0.054
ACBD6 (UniProt Q9BR61),-0.002,0.01,-0.04,-0.036,0.063,-0.01,-0.051,-0.024,-0.047,0.006,-0.032,0.007,0.04,0.012,0.013,-0.017,0.013,-0.014,0.06,-0.04
ANXA11 (UniProt P50995),-0.005,-0.008,0.001,-0.044,-0.022,0.008,0.026,0.012,-0.03,0.039,0.014,-0.017,-0.033,-0.029,0.016,0.005,-0.011,-0.002,0.009,0.028
AGL (UniProt P35573),-0.004,0,-0.019,0.115,-0.013,-0.094,0.014,0.029,-0.037,-0.059,-0.024,-0.007,-0.027,-0.005,0.028,-0.016,0.016,0.038,0.016,-0.007
ALDH2 (UniProt P05091),0,0,-0.02,-0.012,-0.03,0.011,0.023,-0.023,0.017,-0.077,0.028,-0.017,0.014,-0.013,0.001,0.121,0.039,0.001,0.016,-0.003
AKT1 (UniProt P31749),0.054,0.002,-0.049,-0.034,-0.008,-0.048,0,0.031,-0.044,0.033,-0.05,0.012,-0.014,-0.01,0.001,-0.1,0.025,0,-0.007,0.669 (active)
AGPS (UniProt O00116),-0.017,-0.049,-0.02,-0.033,-0.011,0.019,0.015,0.025,0.002,0.083,-0.014,-0.021,-0.033,0.05,0.008,0.064,-0.015,0.014,0.004,0.003
AK2 (UniProt P54819),0.058,-0.005,-0.007,0.076,-0.031,0,0,0.061,0.005,-0.046,0.003,-0.006,0.079,-0.013,-0.022,0.024,0.007,-0.066,0.013,0.004
ACIN1 isoform 5 (UniProt Q9UKV3),0.012,-0.024,0.034,0.022,-0.002,-0.003,0.003,0.01,-0.013,0.002,0.017,-0.018,-0.012,0.001,0.008,0.011,0,-0.063,0.024,0.01
AIF1L (UniProt Q9BQI0),0.047,0.046,0.039,0.069,-0.075,-0.171,-0.105,-0.037,-0.122,0.101,-0.263,-0.176,0.118,0.142,-0.058,-0.075,0.123,-0.112,-0.012,0.016
ACADM isoform 2 (UniProt P11310),-0.007,-0.009,-0.042,-0.007,-0.007,0.029,0.029,-0.03,0.024,-0.01,-0.031,-0.008,-0.041,-0.009,0.001,0.009,-0.021,-0.027,-0.033,-0.091
AKR1B1 (UniProt P15121),-0.009,0.006,0.065,-0.102,-0.006,0.037,-0.014,-0.022,0.011,0.006,0.031,-0.022,0.086,0.028,-0.136,0.016,-0.036,0.03,-0.009,0.038
AKAP8 (UniProt O43823),0.008,-0.126,0.023,0.035,0.022,0.003,0.017,-0.071,-0.119,0.039,-0.3 (active),0.039,0.01,-0.001,0.006,-0.075,0.025,0.084,0.022,0.059
